Hits are enriched below; roughly 19% of the tested compounds scored in any of these assays.
VP16 counter = counter-screen for ROR gamma inhibitors: Gal4-VP16 reporter | 310,000 tested, 3.5% active | Potency, µM (highest dose often 53.6 µM), hits mostly inhibitors | Drosophila S2 Gal4-VP16 UAS-luciferase, luminescence, 20 h;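 note: Gal4-VP16 expression switched on by copper sulfate through the metallothionein promoter; nearly all actives have a fitted effect of over 50% in size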
TDP1 cell CPT = DT40-hTDP1 cell growth loss with CPT | chicken DT40 Tdp1-/-;hTDP1 cells + 20 nM CPT, ATP luminescence, 48 h | Potency, µM (series often up to 46.2 µM), most hits filed as inhibitors | 420,000 tested, 12% active; note: nearly all actives have a fitted effect of over 55% in size
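Chicken DT40 Tdp1-/- cells stably complemented with human TDP1 were seeded at 400 cells/well in medium containing 20 nM camptothecin, exposed to pin-transferred compounds, and grown at 37 °C for at least 48 hr. Viability was read as ATP luminescence.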
RORgamma inh = ROR gamma (mouse) transcription inhibition | AID 2551 | Potency, µM (titrated, usually from 53.6 µM), usual class: inhibitors | P51450 | 310,000 tested, 5.4% active | Drosophila S2 Gal4-RORgamma UAS-luciferase reporter, 20 h; note: nearly all actives have a fitted effect of over 60% in size
Target sequence (P51450 whole entry, looked up, the tested form may be a part): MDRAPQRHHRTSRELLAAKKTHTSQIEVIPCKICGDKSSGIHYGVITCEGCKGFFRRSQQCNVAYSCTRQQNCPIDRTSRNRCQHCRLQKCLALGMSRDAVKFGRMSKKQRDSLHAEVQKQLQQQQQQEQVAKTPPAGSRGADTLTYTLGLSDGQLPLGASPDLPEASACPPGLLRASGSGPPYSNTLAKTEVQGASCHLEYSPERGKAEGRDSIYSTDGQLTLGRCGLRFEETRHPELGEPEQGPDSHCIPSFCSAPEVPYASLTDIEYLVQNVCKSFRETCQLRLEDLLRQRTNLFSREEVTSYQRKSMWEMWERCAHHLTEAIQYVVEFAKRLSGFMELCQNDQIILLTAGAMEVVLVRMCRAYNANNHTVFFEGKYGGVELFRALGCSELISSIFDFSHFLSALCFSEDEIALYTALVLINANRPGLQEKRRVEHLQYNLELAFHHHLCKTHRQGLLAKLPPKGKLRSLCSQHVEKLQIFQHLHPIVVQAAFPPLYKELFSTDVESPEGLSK
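Drosophila Schneider cells stably carrying a metallothionein-driven Gal4 DBD–ROR gamma fusion and a UAS-Photinus luciferase reporter were exposed to compound for 1 hr, then induced with copper sulfate (700 uM final) for 20 hr at ambient temperature before luminescence reading.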
TDP1 block = TDP1 (human) enzyme inhibition; 350,000 tested, 0.28% active; recombinant TDP1, AlphaScreen DNA substrate cleavage; Potency, µM (doses to about 130 µM), most hits filed as inhibitors; note: nearly all actives have a fitted effect of over 40% in size
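Steps: enzyme plus compound, 15 min RT; add biotin/phosphotyrosine-FITC oligonucleotide (15 nM final), react 5 min; add donor/acceptor beads (10 ug/ml final), 10 min; read AlphaScreen. Tdp1 at 1 nM final.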
DT40 TDP1 no CPT = qHTS for Inhibitors of human tyrosyl-DNA phosphodiesterase 1 (TDP1): qHTS in cells in absence of CPT; DT40 Tdp1-/- hTDP1 cells, no CPT, ATP luminescence, 48 h; Potency, µM (series often up to 46.2 µM), most hits filed as inhibitors; 420,000 tested, 15% active; note: nearly all actives have a fitted effect of over 55% in size
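Luminescent ATP content (CellTiter-Glo) served as the growth readout. Knockout chicken DT40 cells expressing human TDP1 were exposed to compounds without camptothecin for a minimum 48 hr at 37 °C.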
Of the large screens only hits and unclear results are named; the others gave an inactive call; ! = a repeat was not active. Calls come from the whole dose curve; as a rule, active = well fitted curve in the direction sought with a large enough effect; inconclusive = small, poorly fitted or top-dose-only effect, or another doubt; inactive = no such curve, though single readings can be large; an effect the other way counts as inactive or inconclusive.

CC1=CCC(C(=O)O)C(C(=O)NC2CCCCC2)C1 (configuration not stated)	TDP1 block 32µM
Cc1cccc(NC(=S)NCCc2ccccc2)c1C	VP16 counter 5µM, TDP1 cell CPT 26µM, RORgamma inh 3.5µM, DT40 TDP1 no CPT inconclusive (no result: TDP1 block)
CC1CCCCN1CCCNC(=O)c1sc2ncccc2c1-n1cccc1 (configuration not stated)	none (no result: VP16 counter, RORgamma inh)
COc1ccc(NC(=O)Cn2c(SCc3ccc(C)cc3)nc3cccnc32)cc1OC	TDP1 cell CPT 2.3µM, DT40 TDP1 no CPT 1.6µM (no result: VP16 counter, RORgamma inh)
CCOC(=O)N1CCC(NC(=O)c2cnn(-c3ccc(F)cc3F)c2C2CCN(C(=O)OC(C)(C)C)CC2)CC1	none (no result: VP16 counter, RORgamma inh)
COc1ccc(N2C(=O)c3ccc(C(=O)OC(C)C)cc3C2=O)cc1	TDP1 cell CPT 6.5µM, RORgamma inh inconclusive, DT40 TDP1 no CPT 5.8µM
COCCCNC(=O)Cn1c(=O)n(CC(=O)NCCc2ccc(OC)c(OC)c2)c(=O)c2sccc21	none
CC(=O)Nc1ccc(NC(=O)C2CCCCN2S(=O)(=O)c2ccc(C(C)(C)C)cc2)cc1 (configuration not stated)	TDP1 cell CPT 23µM, DT40 TDP1 no CPT inconclusive
O=C(Nc1ccc(S(=O)(=O)N2CCOCC2)cc1)c1ccc(Cl)cc1Cl	TDP1 cell CPT inconclusive, RORgamma inh inconclusive, DT40 TDP1 no CPT 20.6µM (no result: TDP1 block)
COc1cc2ccccc2cc1C(=O)Nc1nccs1	VP16 counter inconclusive, TDP1 cell CPT 15µM, RORgamma inh inconclusive, DT40 TDP1 no CPT inconclusive (no result: TDP1 block)
CC(C)n1c(CSCc2ccc(Cl)cc2Cl)n[nH]c1=S	VP16 counter 3.2µM, RORgamma inh 1.4µM, DT40 TDP1 no CPT inconclusive
O=C(N/N=C/c1ccoc1)c1ccc([N+](=O)[O-])cc1	VP16 counter inconclusive, RORgamma inh inconclusive
O=C1C2C(c3ccccc3)CC=CC2[C@H](c2ccc(C(F)(F)F)cc2)N1Cc1ccccc1 (some centres not stated)	TDP1 cell CPT 18.4µM, DT40 TDP1 no CPT inconclusive
COc1ccc2nc(NC(=S)NC(=O)c3ccco3)sc2c1	VP16 counter inconclusive, RORgamma inh 1.12µM, DT40 TDP1 no CPT inconclusive
NC(=S)Nc1nccc(-c2cccs2)n1	RORgamma inh inconclusive
NC(=O)c1ccccc1NC(=O)/C=C/c1cccc(Cl)c1	none
Cc1ccc(Cl)cc1N1CCN(C(=O)c2cc(S(=O)(=O)N3CCC(C)CC3)cn2C)CC1	TDP1 cell CPT 23.1µM, DT40 TDP1 no CPT 14.6µM (no result: VP16 counter, RORgamma inh)
CC(C)c1ccc2oc3nc(N)c(C(=O)O)cc3c(=O)c2c1	VP16 counter 3.98µM!, RORgamma inh 7.94µM
CN(Cc1ccco1)c1nc(-c2cccnc2)nc2ccccc12	TDP1 cell CPT inconclusive, DT40 TDP1 no CPT inconclusive (no result: TDP1 block)
O=C(c1ccc(Br)o1)N1CCN(c2ccccc2F)CC1	DT40 TDP1 no CPT inconclusive
O=C(CSc1nccn1-c1ccccc1)NCc1ccc2c(c1)OCO2	RORgamma inh inconclusive
COc1ccc2c(c1)O[C@H](c1ccc3c(c1)OCO3)[C@@H](O)C2=O	TDP1 cell CPT 21µM, DT40 TDP1 no CPT inconclusive
CCn1ncc(Br)c1C(=O)Nc1ccc(OC(F)(F)F)cc1	DT40 TDP1 no CPT inconclusive (no result: TDP1 block)
CCOc1ccc(C(=O)Nc2ncn[nH]2)cc1	none
COc1ccc([C@]23Cc4ccccc4C(O2)c2c(c4ccc(OC)cc4oc2=O)O3)cc1	VP16 counter inconclusive (no result: TDP1 cell CPT, TDP1 block, DT40 TDP1 no CPT)
Cn1cc(CN2CCOc3ccc(C(O)C4CCCCC4)cc3C2)cn1 (configuration not stated)	TDP1 cell CPT inconclusive, DT40 TDP1 no CPT 12µM (no result: VP16 counter, RORgamma inh, TDP1 block)
Cc1cccc(Cc2cnc(N3C(=N)SC(C)C3=O)s2)c1 (configuration not stated)	VP16 counter 1.12µM, TDP1 cell CPT inconclusive, RORgamma inh 0.355µM, DT40 TDP1 no CPT 18.4µM
COc1ccc2c(c1)c1nnc(SC(C)C)nc1n2C	DT40 TDP1 no CPT inconclusive (no result: VP16 counter, RORgamma inh, TDP1 block)
COc1cc(C(=O)Nc2cccc(C(C)=O)c2)cc(OC)c1OC	none
CCOc1ccc(S(=O)(=O)N/N=C(\C)C2CCCCC2)cc1	VP16 counter inconclusive, DT40 TDP1 no CPT inconclusive
O=C1c2cccnc2C(=O)N1Cc1ccc(Cl)cc1	none
O=C1CN(C(=O)c2cccc(F)c2)C(c2ccc(F)cc2)c2cc(F)ccc2N1 (configuration not stated)	none (no result: TDP1 block)
O=C(Nc1nccs1)c1ccc(Br)s1	VP16 counter inconclusive, RORgamma inh 11µM
CC1CCCC(NC(=O)COC(=O)CCC(=O)c2ccc(F)cc2)C1C (configuration not stated)	none (no result: VP16 counter, RORgamma inh)
CCc1ccc(OCCCC(=O)Nc2cccc(C(=O)O)c2)cc1	none (no result: TDP1 block)
COC(=O)C1=C(c2ccccc2)c2ccccc2S(=O)(=O)N1CC(=O)Nc1ccccc1Cl	TDP1 cell CPT inconclusive, DT40 TDP1 no CPT inconclusive (no result: VP16 counter, RORgamma inh)
Fc1ccc(-c2ccnc(=S)[nH]2)cc1	VP16 counter 2.8µM, TDP1 cell CPT 21µM, RORgamma inh 3.5µM, DT40 TDP1 no CPT inconclusive
CCCCN(C)CCC(=O)Nc1ccc(OC)cc1OC	RORgamma inh inconclusive
O=[N+]([O-])c1ccc(/C=N/n2cnc3ccccc32)s1	VP16 counter inconclusive, TDP1 cell CPT 3.7µM, DT40 TDP1 no CPT 3.7µM
Cc1cccc(NC(=O)c2cc3ccccc3oc2=O)c1	VP16 counter inconclusive, RORgamma inh 2.8µM (no result: TDP1 block)
NC(=O)CN1C(=O)C(=O)N(Cc2ccc(Cl)cc2)C1=O	none (no result: TDP1 block)
O=C(CN(CC1CCCO1)C(=O)Cn1nnc(-c2ccc(F)cc2)n1)NC1CCCCC1 (configuration not stated)	TDP1 cell CPT inconclusive
CCN1CCN(c2cc(SC(C)C)nc(-c3ccc(OC)cc3)n2)CC1	TDP1 cell CPT 23.1µM, DT40 TDP1 no CPT inconclusive
Cc1cc(C)c(NC(=O)CCN2CCN(Cc3ccccc3)CC2)c(C)c1	TDP1 cell CPT inconclusive, DT40 TDP1 no CPT 16µM (no result: VP16 counter, RORgamma inh, TDP1 block)
CCOC(=O)CC(=O)CSc1nc2sc(C)cc2c(=O)n1Cc1ccco1	VP16 counter 22µM, TDP1 cell CPT 16µM, RORgamma inh inconclusive, DT40 TDP1 no CPT 23µM
CCn1ncc(Br)c1C(=O)Nc1ccn(C23CC4CC(CC(C4)C2)C3)n1	TDP1 cell CPT 21µM, DT40 TDP1 no CPT 13µM
Cc1ccc(-n2ncc(C(=O)N3CCN(Cc4ccccc4)CC3)c2C2CCN(C(=O)OC(C)(C)C)CC2)cc1	TDP1 cell CPT inconclusive (no result: VP16 counter, RORgamma inh)
CN(C)S(=O)(=O)c1cccc(C(=O)Nc2cc(S(=O)(=O)N3CCOCC3)ccc2O)c1	none (no result: VP16 counter, RORgamma inh)
COc1cccc(N(C(=O)Cn2nnc(-c3ccc(Cl)cc3)n2)C(C(=O)NCC2CCCO2)c2ccc(C)cc2)c1 (configuration not stated)	TDP1 cell CPT 16µM, DT40 TDP1 no CPT 21µM

Assay outcomes: PubChem, National Center for Advancing Translational Sciences (NCATS)
